Counter-ions that a name gives are not always drawn. ± gives the standard deviation of the averaged measurements.
Tested on: HCT116
Assay: cell viability (CellTiter-Glo) relative to plate median (fraction of plate median); higher = more viable cells
Details: 10 µM; treatment time 24 h; reporter: TCF4/Wnt
Summary of the method: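 Colorectal cancer cell lines stably transduced with lentiviral TCF/Wnt firefly luciferase reporters (7TFP or TCF4/Wnt) were seeded in 384-well plates. 24 h later they received kinase inhibitor library compounds at a final 10 µM for 24 h. Parallel plates were read for firefly luciferase or CellTiterGlo luminescence on a Tecan F500 reader. Each well's signal was normalised to the plate median (webcellHTS2, additive, no log transformation), and the mean of two independent replicates is reported.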

SMILES | cell viability
OCCn1cc(-c2ccc3c(c2)CC/C3=N\O)c(-c2ccncc2)n1 | 0.979 ± 0.059
Cn1cc(-c2ccc3ncc(Cc4ccc5ncccc5c4)n3n2)cn1 | 1.15 ± 0.028
CNC(=O)c1cccc(-c2ccc3c(N4CCOC[C@@H]4C)nc(N4CCOC[C@@H]4C)nc3n2)c1 | 0.794 ± 0.055
CC(C)(C)Cn1c(N)nc2ccc(-c3[nH]c(C(C)(C)C)nc3-c3ccc(F)cc3)nc21 | 0.928 ± 0.071
C[C@]1(O)C[C@@H](c2nc(-c3ccc4ccc(-c5ccccc5)nc4c3)c3c(N)nccn32)C1 [Linsitinib (OSI-906)] | 0.82 ± 0.0099
CCN(CC)CCNC(=O)c1c(C)[nH]c(/C=C2\C(=O)Nc3ccc(F)cc32)c1C [Sunitinib Malate (Sutent)] | 0.659 ± 0.31
COc1cc(Nc2ncc(F)c(Nc3ccc4c(n3)N(COP(=O)(O)O)C(=O)C(C)(C)O4)n2)cc(OC)c1OC | 0.8 ± 0.055
Cc1cc(C(C)Nc2ccccc2)c2nc(N3CCOCC3)cc(=O)n2c1 (centres undefined) | 1.115 ± 0.0071
Cn1cc(-c2ccc3nnc(Sc4ccc5ncccc5c4)n3n2)cn1 | 1.07 ± 0.05
N#Cc1c(O)c2c(-c3ccc(-c4ccccc4O)cc3)csc2[nH]c1=O | 1.25
C#Cc1cccc(Nc2ncnc3cc(OCCOC)c(OCCOC)cc23)c1 [Erlotinib HCl] | 1.14 ± 0.078
N#CC(=C(/N)Sc1ccccc1N)/C(C#N)=C(\N)Sc1ccccc1N | 0.938 ± 0.043
Nc1cccc(-c2cc3c(Oc4cccc(O)c4)ncnc3[nH]2)c1 | 1.05 ± 0.028
CCOc1cc2ncc(C#N)c(Nc3ccc(F)c(Cl)c3)c2cc1NC(=O)/C=C/CN(C)C [Pelitinib (EKB-569)] | 0.878 ± 0.021

Source: the supplement of paper PMC6522484
